Test results from PubChem BioAssay AID1159580 (chemical genetic matrix, 2015).
Values joined by “and” are separate entries in the source; they are usually repeats but may differ in a detail not shown here. Equal entries are not always repeated. In all, about 5,500 compounds went through this assay and about 2,000 (36%) were called active. About 18% were inconclusive and are not listed. Cut-off read from the data, not from the text of the source: active = normalized growth mostly below about 0.91 (no sharp cut-off); inconclusive = no clear call, values can overlap the other calls; inactive = mostly above about 0.92. Some of the results follow.

Experiment: chemical genetic growth profiling, strain panel (AID 1159580);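 note: tested at 20 µM; growth read once vehicle control cultures reached saturation at 30 °C; 1 = growth at the plate median or of vehicle wells; lower values mean less growth of the strain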
Details: S. cerevisiae deletion strains, growth OD

Measured: normalized growth

O=C(COc1ccc(Cl)cc1)N1CCN(Cc2ccc3c(c2)OCO3)CC1
active: locus YDR502C, strain sam2, stronger effect = lower value 0.908 | locus YGR135W, strain pre9, stronger effect = lower value 0.825 | locus YMR223W, strain ubp8, stronger effect = lower value 0.898 | locus YNL307C, strain MCK1, stronger effect = lower value 0.9 | locus YOR184W, strain ser1, stronger effect = lower value 0.845
0.773 (active) and 0.983 (inactive): locus YJL095W, strain BCK1, stronger effect = lower value
inactive: locus YAL013W, strain DEP1, stronger effect = lower value 0.989 | locus YBR021W, strain FUR4, stronger effect = lower value 0.977 | locus YBR229C, strain ROT2, stronger effect = lower value 0.98 | locus YCL029C, strain bik1, stronger effect = lower value 0.979 | locus YDL035C, strain GPR1, stronger effect = lower value 0.93 | locus YDL074C, strain BRE1, stronger effect = lower value 1 | locus YDL101C, strain DUN1, stronger effect = lower value 0.985 | locus YDL134C, strain PPH21, stronger effect = lower value 0.958 | locus YDL185W, strain tfp1, stronger effect = lower value 0.962 | locus YDL192W, strain arf1, stronger effect = lower value 0.945 | locus YDR101C, strain arx1, stronger effect = lower value 1.01 | locus YDR150W, strain NUM1, stronger effect = lower value 0.976 | locus YDR162C, strain NBP2, stronger effect = lower value 0.918 | locus YDR318W, strain mcm21, stronger effect = lower value 0.921 | locus YDR388W, stronger effect = lower value 0.972 | locus YEL061C, strain CIN8, stronger effect = lower value 0.985 | locus YER110C, stronger effect = lower value 0.962 | locus YER155C, strain BEM2, stronger effect = lower value 1.02 | locus YER167W, strain BCK2, stronger effect = lower value 0.987 | locus YGL078C, strain dbp3, stronger effect = lower value 1 | locus YGL086W, strain mad1, stronger effect = lower value 0.973 | locus YGL248W, strain PDE1, stronger effect = lower value 0.983 | locus YGR078C, strain PAC10, stronger effect = lower value 0.952 | locus YGR252W, strain gcn5, stronger effect = lower value 0.938 | locus YHR030C, strain SLT2, stronger effect = lower value 0.954 and 0.981 | locus YHR079C, strain IRE1 (second series), stronger effect = lower value 0.977 | locus YHR079C, strain IRE1, stronger effect = lower value 0.972 | locus YHR094C, strain hxt1, stronger effect = lower value 0.978 | locus YHR129C, strain ARP1, stronger effect = lower value 0.977 | locus YHR200W, strain rpn10, stronger effect = lower value 0.976 | locus YIL066C, strain RNR3, stronger effect = lower value 0.887 | locus YIL073C, strain SPO22, stronger effect = lower value 0.827 | locus YIL125W, strain kgd1, stronger effect = lower value 1 | locus YIR030C, strain dcg1, stronger effect = lower value 0.973 | locus YJL134W, strain LCB3, stronger effect = lower value 0.977 | locus YJL168C, strain set2, stronger effect = lower value 0.98 | locus YJL187C, strain SWE1 (second series), stronger effect = lower value 0.932 | locus YJR043C, strain POL32, stronger effect = lower value 1.08 | locus YJR066W, strain TOR1, stronger effect = lower value 0.916 | locus YJR075W, strain HOC1, stronger effect = lower value 0.943 | locus YKL009W, strain mrt4, stronger effect = lower value 0.987 | locus YKL068W, stronger effect = lower value 0.983 | locus YKL085W, strain MDH1 (second series), stronger effect = lower value 0.98 | locus YKL085W, strain MDH1, stronger effect = lower value 0.98 | locus YKL190W, strain CNB1, stronger effect = lower value 0.976 | locus YKR001C, strain vps1, stronger effect = lower value 1.04 | locus YLR039C, strain RIC1, stronger effect = lower value 0.738 | locus YLR058C, strain SHM2, stronger effect = lower value 0.962 | locus YLR102C, strain apc9, stronger effect = lower value 0.986 | locus YLR113W, strain HOG1, stronger effect = lower value 1 | locus YLR262C, strain YPT6, stronger effect = lower value 0.668 | locus YLR268W, strain sec22, stronger effect = lower value 0.911 | locus YLR330W, strain CHS5, stronger effect = lower value 0.979 | locus YLR342W, strain FKS1 (second series), stronger effect = lower value 0.902 | locus YLR371W, strain rom2, stronger effect = lower value 0.985 | locus YLR418C, strain cdc73, stronger effect = lower value 0.864 | locus YML016C, strain PPZ1, stronger effect = lower value 0.97 | locus YML032C, strain rad52, stronger effect = lower value 0.952 | locus YML124C, strain tub3, stronger effect = lower value 0.998 | locus YMR078C, strain ctf18, stronger effect = lower value 0.971 | locus YMR307W, strain GAS1, stronger effect = lower value 1.01 | locus YNL067W, strain RPL9B, stronger effect = lower value 0.957 | locus YNL183C, strain NPR1, stronger effect = lower value 0.918 | locus YNL233W, strain BNI4, stronger effect = lower value 0.941 | locus YNL250W, strain rad50, stronger effect = lower value 0.981 | locus YNL271C, strain bni1, stronger effect = lower value 0.988 | locus YNL298W, strain CLA4, stronger effect = lower value 0.983 | locus YNL322C, strain KRE1, stronger effect = lower value 0.976 | locus YNR052C, strain pop2, stronger effect = lower value 0.943 | locus YOL012C, strain htz1 1.78 | locus YOL147C, strain pex11, stronger effect = lower value 0.962 | locus YOR061W, strain CKA2, stronger effect = lower value 0.971 | locus YOR069W, strain VPS5, stronger effect = lower value 0.973 | locus YOR136W, strain idh2, stronger effect = lower value 0.992 | locus YOR144C, strain elg1, stronger effect = lower value 0.993 | locus YOR231W, strain MKK1, stronger effect = lower value 0.999 | locus YOR316C, strain cot1, stronger effect = lower value 0.984 | locus YPL055C, strain LGE1, stronger effect = lower value 0.998 | locus YPL241C, strain CIN2, stronger effect = lower value 0.974 | locus YPL256C, strain CLN2, stronger effect = lower value 0.97 | locus YPR119W, strain clb2, stronger effect = lower value 0.989 | locus YPR141C, strain kar3, stronger effect = lower value 0.988 | locus YPR163C, strain tif3, stronger effect = lower value 0.955 | locus YPR167C, strain met16, stronger effect = lower value 0.987 | strain wtn01, stronger effect = lower value 0.905
